Mdm2 MdmX PPI: human Mdm2/MdmX binding inhibition | inhibition, % at 8 µM | AID 485346 | O15151+Q00987 | 330,000 compounds, 3% hits | SaOS-2 split-luciferase Mdm2/MdmX complementation, luminescence;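 active = inhibition of at least 50% at 8 µM in the primary screen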
Shn3 3UTR inh: Schnurri-3 reporter inhibition in Clone20 osteoblasts. Clone20 osteoblast Shn3 3'UTR firefly luciferase, 24 h. inhibition, % at 12.5 µM. 360,000 compounds, 0.52% hits;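 active = mean inhibition of at least 75% with every replicate also reaching 75%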;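 also: 0% = median of neutral control wells and 100% = pilot-screen positive control compound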
Beta cell apopt: blocks beta cell apoptosis; INS-1E cytokine-induced death, ATP luminescence, 48 h; percent of positive-control rescue, neutral wells zero; protection from apoptosis, % (test concentration not listed); 300,000 compounds, 0.8% hits;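 active = Every replicate reaches about 75%, or at least half do and their mean reaches it too, limit read from the data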;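 also: 0% = cytokine-treated negative control wells and 100% = positive control rescue; higher means more ATP so stronger rescue from cytokine killing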
CSC inhib: cancer stem cell inhibition. inhibition, % at 7.5 µM. AID 2717. cancer stem cell-like cells viability, luminescence. 300,000 compounds, 1.1% hits; in the data active = inhibition above about 75%; tested in HMLE shEcad cells
Gli-Sufu antag: antagonists of Gli-Sufu signaling. Sufu-KO-LIGHT fibroblasts, Gli luciferase reporter luminescence. inhibition, % at 5 µM. 340,000 compounds, 0.74% hits. AID 588413;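 active = inhibition above about 55%, limit read from the data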;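 also: 0% = DMSO-treated cells and 100% = wells with medium but no cells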
PAX8 reporter: inhibitors of PAX8 transcriptional activity in RMG-I cells | RMG-I TPO-luciferase reporter, SteadyGlo, 24 h | inhibition, % at 12.6 µM | 360,000 compounds, 1.2% hits;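 active = mean replicate inhibition at least 60% with every replicate also reaching 60%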;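 also: luciferase light reporting Pax8 driven TPO promoter activity; plate controls were median of neutral control wells for no effect and mitoxantrone controls for full effect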
Gli antag conf: Gli-SUFU antagonism confirmation, single concentration. Sufu-KO-LIGHT cells, Gli luciferase reporter, luminescence. shares compounds with Gli-Sufu antag. inhibition, % at 5 µM. 2,500 compounds, 40% hits. AID 602428;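 active = mean inhibition at 5 µM reaching about 45%, limit read from the data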;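 also: plate controls were DMSO-treated cells for no effect and wells lacking cells for full effect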
SufuKO cytotox: cytotoxic in Gli-SUFU antagonist counter-screen | shares compounds with Gli-Sufu antag | Sufu-KO-LIGHT cells cytotoxicity, ATP luminescence | cytotoxicity, % at 5 µM | 2,500 compounds, 32% hits;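 active = mean cytotoxicity at 5 µM above about 25%, limit read from the data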;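 also: cells exposed to compound overnight for roughly 16 to 18 hours; plate controls were DMSO wells with cells for no effect and medium without cells for full effect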
Wnt3a counter: Wnt3a reporter inhibition counter-screen; shares compounds with Gli-Sufu antag; Wnt-LIGHT cells, Wnt3a-driven luciferase reporter, luminescence; inhibition, % at 6.25 µM; 2,500 compounds, 20% hits; AID 651995;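 active = mean inhibition above about 25%, limit read from the data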
Active calls of the source: *; u = inconclusive; x = no result shown. An excerpt weighted towards active compounds, which were near 4% of everything screened.

SMILES	Mdm2 MdmX PPI	Shn3 3UTR inh	Beta cell apopt	CSC inhib	Gli-Sufu antag	PAX8 reporter	Gli antag conf	SufuKO cytotox	Wnt3a counter
CO[C@H]1CN(C)C(=O)c2ccc(NC(C)=O)cc2OC[C@@H](C)N(Cc2cccc(F)c2)C[C@H]1C	x	x	x	x	x	-49.9	x	x	x
Cc1ccc(NC(=O)NNC(=O)COc2ccc([N+](=O)[O-])cc2)cc1C	-1.3	-22.8	2.7	2.8	28.2	x	x	x	x
CN1C(=O)c2cc(NC(=O)NC3CCCC3)ccc2OC[C@H]2O[C@@H](CC(=O)NC3CCC3)CC[C@H]21	x	x	x	x	x	-5.6	x	x	x
Cc1ccc(NC(=O)/C=C/c2ccc([N+](=O)[O-])s2)c(C)c1	x	94.4*	106.3*	106.7*	72.3*	98.1*	36.9	4.7	89.7*
CN(C(=O)c1ccc(NC(=O)Cc2cccc(NC(=O)C3CCCN(C(=O)C4CCCCC4)C3)c2)cc1)C1CCCC1 (stereo not drawn)	-20.1	11.8	-2.4	-7.4	-4.8	21.8	x	x	x
O=C(NC(c1cccnc1)C(F)(F)F)c1cc(COc2ccc3c(c2)CCCC3)on1 (stereo not drawn)	-15.3	54.2	106.6*	27.2	60.8*	-79.2	59.1*	31.1*	-94.9
Cc1cnccc1CN(C)Cc1nc(Cc2ccccc2Cl)no1	-6.1	79.0	33.9	34.6	55.2*	21.1	31.0	9.6	-2.1
C[C@H](CO)N1C[C@H](C)[C@@H](CN(C)S(=O)(=O)c2cccs2)Oc2ccc(NS(=O)(=O)c3cn(C)cn3)cc2CC1=O	x	x	x	x	x	-2.6	x	x	x
O=C(CCS(=O)(=O)c1ccccc1)Nc1ccccc1N1CCOCC1	4.4	0.5	0.0	-4.9	66.1*	-3.9	8.8	11.2	-12.7
O=C(Oc1c(CN2CCOCC2)cc(Cl)c2cccnc12)c1ccccc1	47.4	68.9	u	12.3	74.8*	41.2	26.5	32.0*	-7.0
CO[C@@H]1CN(C)C(=O)c2cc(NS(=O)(=O)c3cccc(C)c3)ccc2OC[C@@H](C)N(C(=O)Cc2cccnc2)C[C@H]1C	x	x	x	x	x	4.2	x	x	x
CN(C)C(=O)[C@@H]1[C@@H](CO)[C@@H]2Cn3c(ccc(-c4cccnc4)c3=O)[C@H]1N2C(=O)NC1CCCC1	x	x	x	x	x	-4.3	x	x	x
O=C(C1CCCCC1)N1[C@@H](CO)[C@@H]2c3ccccc3N(S(=O)(=O)c3ccccc3)C[C@@H]21	x	x	x	x	x	-5.5	x	x	x
C[C@H](CO)N1C[C@H](C)[C@@H](CN(C)Cc2ccc(Cl)c(Cl)c2)Oc2ccc(NS(=O)(=O)c3cn(C)cn3)cc2CC1=O	x	x	x	x	x	17.0	x	x	x
CC(=O)C1=NN(c2ccccc2)C(c2cccs2)N1c1ccc(N(C)C)cc1 (stereo not drawn)	25.5	59.0	103.1*	2.2	78.8*	x	79.0*	32.8*	-62.9
O=C(/C=C/NNC(=O)c1ccccc1)c1ccccc1	-0.5	-19.8	-4.5	-8.5	11.7	x	x	x	x
CN1/C(=C\C(=O)C[n+]2cccc(C(N)=O)c2)C(C)(C)c2ccccc21	5.1	-10.0	x	-3.9	-0.4	-0.8	x	x	x
C/C=C/c1ccc([C@@H]2[C@H](CO)N3CCCCN(C(=O)Nc4cc(F)ccc4F)C[C@@H]23)cc1	x	x	x	x	x	-39.4	x	x	x
COc1cc(C2C(C#N)=C(N)N(Nc3ccccc3)C3=C2C(=O)CC(C)(C)C3)ccc1OCc1ccccc1 (stereo not drawn)	9.4	27.9	11.1	23.4	-0.8	x	x	x	x
COC(=O)c1c(C)oc2ccc(N(C(=O)c3ccncc3)S(=O)(=O)c3ccc(C)cc3C)cc12	32.9	75.3	99.8*	-10.2	61.4*	36.8	48.8*	27.0*	36.2*
COc1ccc(S(=O)(=O)N(C)C[C@H]2Oc3c(NS(=O)(=O)c4cccs4)cccc3C(=O)N([C@@H](C)CO)C[C@H]2C)cc1	x	x	x	x	x	20.2	x	x	x
CC(C)C#Cc1ccc([C@@H]2[C@H](CO)N3C(=O)CN(C(=O)NC4CCCCC4)C[C@@H]23)cc1	x	x	x	x	x	-11.6	x	x	x
CN1CCCN(Cc2ccccc2C(F)(F)F)CC1	3.0	13.7	0.0	9.7	93.6*	x	22.9	24.3	-19.4
Cc1cc(=O)[nH]c(SCC(=O)/C=C2\N(C)c3ccccc3C2(C)C)n1	-7.2	65.4	116.6*	-8.2	67.5*	x	61.1*	24.7	26.7*
COc1ccc(C(CC(=O)O)NC(=O)COc2ccccc2)cc1 (stereo not drawn)	1.3	4.5	-0.1	-4.0	52.7	-20.0	22.9	3.6	4.8
Cc1nn(C)cc1/C=C/C(=O)c1ccccc1	-35.9	-56.8	-13.0	5.9	98.8*	x	14.1	6.1	-5.4
CCN(C(=O)CSc1nnc(C)n1Cc1ccccc1)C1CCS(=O)(=O)C1 (stereo not drawn)	2.4	10.0	0.8	-13.1	-23.0	6.7	x	x	x
